# Source: the supplement of paper PMC11001985
# A number with no mark means an inactive call.
# Compound: C#CCNC(=O)CCSSCCC(=O)NCCc1ccc(C=O)c(C=O)c1
# Assay: lysine labeling ratio R10:1 (500 µM / 50 µM probe), SILAC-ABPP in living cells; higher = lower intrinsic lysine reactivity toward the probe, active = 2 or less
# Details: HeLa; probe concentrations 500 vs 50 µM
# In short: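 Living SILAC light and heavy HeLa cells in PBS at room temperature were treated with an alkyne-tagged, disulfide-linked lysine probe at 50 µM or 500 µM, with forward and reverse label swaps. The mixed lysates were clicked to biotin-azide, digested with trypsin, captured on neutravidin, released with DTT, alkylated and run by LC-MS/MS on a TIMS-TOF Pro. R for each lysine is the filtered median high-probe/low-probe MS1 peptide ratio, taken again as the median over forward and reverse replicates. Any value above 20 is set to 20.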
# Chain of UniProt P06756 (P06756 whole entry): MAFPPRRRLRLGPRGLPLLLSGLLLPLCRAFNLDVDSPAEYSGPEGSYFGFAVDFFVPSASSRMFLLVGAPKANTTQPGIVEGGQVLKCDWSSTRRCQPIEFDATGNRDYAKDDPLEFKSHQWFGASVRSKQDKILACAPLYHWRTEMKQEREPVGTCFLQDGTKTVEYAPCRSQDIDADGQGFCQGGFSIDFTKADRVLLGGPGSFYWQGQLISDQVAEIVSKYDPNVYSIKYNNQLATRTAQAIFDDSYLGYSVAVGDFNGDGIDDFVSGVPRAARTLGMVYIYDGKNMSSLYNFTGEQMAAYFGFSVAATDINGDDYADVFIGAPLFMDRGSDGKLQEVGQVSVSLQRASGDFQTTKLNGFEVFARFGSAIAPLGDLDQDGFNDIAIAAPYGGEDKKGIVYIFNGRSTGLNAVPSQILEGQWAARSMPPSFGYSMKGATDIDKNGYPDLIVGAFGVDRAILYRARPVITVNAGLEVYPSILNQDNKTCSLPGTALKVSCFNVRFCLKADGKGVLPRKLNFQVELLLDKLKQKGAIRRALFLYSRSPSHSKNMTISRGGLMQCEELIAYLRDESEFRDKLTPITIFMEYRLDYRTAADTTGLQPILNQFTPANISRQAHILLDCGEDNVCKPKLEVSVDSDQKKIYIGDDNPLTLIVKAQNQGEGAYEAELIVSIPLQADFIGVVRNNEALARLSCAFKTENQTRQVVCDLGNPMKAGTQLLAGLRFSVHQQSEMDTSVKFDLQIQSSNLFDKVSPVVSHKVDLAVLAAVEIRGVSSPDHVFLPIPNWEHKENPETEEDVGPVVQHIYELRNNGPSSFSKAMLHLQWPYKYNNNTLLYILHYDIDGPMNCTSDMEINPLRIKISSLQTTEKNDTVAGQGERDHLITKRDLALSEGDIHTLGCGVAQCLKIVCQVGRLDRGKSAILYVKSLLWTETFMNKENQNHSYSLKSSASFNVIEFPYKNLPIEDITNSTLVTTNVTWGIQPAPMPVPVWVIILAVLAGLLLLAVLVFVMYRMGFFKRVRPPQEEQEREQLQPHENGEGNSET
# Chain of UniProt P26038 (P26038 whole entry): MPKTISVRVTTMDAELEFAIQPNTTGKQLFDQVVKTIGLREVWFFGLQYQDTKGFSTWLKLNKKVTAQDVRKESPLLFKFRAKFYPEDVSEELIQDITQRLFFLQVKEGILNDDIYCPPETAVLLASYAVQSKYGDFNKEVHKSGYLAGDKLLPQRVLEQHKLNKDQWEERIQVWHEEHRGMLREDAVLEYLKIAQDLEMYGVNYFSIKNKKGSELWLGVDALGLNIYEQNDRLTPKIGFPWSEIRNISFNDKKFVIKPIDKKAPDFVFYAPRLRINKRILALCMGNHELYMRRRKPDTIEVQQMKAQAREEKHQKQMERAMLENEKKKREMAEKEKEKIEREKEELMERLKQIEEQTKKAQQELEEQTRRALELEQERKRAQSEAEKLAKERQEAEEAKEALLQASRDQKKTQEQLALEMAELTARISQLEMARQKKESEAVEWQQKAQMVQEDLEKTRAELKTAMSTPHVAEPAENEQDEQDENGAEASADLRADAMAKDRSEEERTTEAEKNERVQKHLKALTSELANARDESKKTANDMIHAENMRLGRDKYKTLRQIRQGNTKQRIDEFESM
# Chain of UniProt P25789 (P25789 whole entry): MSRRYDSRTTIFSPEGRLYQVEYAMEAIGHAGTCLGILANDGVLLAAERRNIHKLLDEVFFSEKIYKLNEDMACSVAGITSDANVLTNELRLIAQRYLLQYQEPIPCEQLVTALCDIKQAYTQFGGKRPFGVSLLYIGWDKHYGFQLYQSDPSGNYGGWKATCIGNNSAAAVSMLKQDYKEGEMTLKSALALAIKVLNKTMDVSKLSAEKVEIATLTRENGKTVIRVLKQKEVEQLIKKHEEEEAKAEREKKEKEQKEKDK
# Chain of UniProt Q9UHI8 (Q9UHI8 whole entry): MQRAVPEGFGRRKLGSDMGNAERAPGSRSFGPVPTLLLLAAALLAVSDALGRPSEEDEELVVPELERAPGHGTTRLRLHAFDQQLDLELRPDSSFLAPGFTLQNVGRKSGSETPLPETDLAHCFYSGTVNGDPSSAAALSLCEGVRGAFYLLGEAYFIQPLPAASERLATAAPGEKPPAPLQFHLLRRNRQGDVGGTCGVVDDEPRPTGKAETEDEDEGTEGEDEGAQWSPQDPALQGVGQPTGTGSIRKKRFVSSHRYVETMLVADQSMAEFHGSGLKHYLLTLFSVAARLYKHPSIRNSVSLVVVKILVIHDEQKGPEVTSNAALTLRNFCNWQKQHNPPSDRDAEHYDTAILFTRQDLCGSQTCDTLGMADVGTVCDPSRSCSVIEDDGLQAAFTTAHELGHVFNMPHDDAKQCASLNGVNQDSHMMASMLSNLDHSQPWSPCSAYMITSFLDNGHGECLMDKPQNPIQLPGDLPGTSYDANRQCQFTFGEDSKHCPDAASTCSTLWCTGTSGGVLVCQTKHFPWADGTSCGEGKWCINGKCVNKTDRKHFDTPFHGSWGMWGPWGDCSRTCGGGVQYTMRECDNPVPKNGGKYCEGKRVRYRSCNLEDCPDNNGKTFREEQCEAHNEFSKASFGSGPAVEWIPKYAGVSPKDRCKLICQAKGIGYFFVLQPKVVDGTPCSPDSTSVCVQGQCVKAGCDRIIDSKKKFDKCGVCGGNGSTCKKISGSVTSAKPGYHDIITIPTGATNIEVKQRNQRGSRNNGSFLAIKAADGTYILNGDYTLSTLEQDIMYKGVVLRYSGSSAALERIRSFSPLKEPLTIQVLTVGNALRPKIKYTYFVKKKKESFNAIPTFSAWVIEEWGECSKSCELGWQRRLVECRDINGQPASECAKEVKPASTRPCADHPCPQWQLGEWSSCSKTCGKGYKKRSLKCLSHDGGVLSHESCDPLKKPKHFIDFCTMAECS
# Chain of UniProt Q14980 (Q14980 whole entry): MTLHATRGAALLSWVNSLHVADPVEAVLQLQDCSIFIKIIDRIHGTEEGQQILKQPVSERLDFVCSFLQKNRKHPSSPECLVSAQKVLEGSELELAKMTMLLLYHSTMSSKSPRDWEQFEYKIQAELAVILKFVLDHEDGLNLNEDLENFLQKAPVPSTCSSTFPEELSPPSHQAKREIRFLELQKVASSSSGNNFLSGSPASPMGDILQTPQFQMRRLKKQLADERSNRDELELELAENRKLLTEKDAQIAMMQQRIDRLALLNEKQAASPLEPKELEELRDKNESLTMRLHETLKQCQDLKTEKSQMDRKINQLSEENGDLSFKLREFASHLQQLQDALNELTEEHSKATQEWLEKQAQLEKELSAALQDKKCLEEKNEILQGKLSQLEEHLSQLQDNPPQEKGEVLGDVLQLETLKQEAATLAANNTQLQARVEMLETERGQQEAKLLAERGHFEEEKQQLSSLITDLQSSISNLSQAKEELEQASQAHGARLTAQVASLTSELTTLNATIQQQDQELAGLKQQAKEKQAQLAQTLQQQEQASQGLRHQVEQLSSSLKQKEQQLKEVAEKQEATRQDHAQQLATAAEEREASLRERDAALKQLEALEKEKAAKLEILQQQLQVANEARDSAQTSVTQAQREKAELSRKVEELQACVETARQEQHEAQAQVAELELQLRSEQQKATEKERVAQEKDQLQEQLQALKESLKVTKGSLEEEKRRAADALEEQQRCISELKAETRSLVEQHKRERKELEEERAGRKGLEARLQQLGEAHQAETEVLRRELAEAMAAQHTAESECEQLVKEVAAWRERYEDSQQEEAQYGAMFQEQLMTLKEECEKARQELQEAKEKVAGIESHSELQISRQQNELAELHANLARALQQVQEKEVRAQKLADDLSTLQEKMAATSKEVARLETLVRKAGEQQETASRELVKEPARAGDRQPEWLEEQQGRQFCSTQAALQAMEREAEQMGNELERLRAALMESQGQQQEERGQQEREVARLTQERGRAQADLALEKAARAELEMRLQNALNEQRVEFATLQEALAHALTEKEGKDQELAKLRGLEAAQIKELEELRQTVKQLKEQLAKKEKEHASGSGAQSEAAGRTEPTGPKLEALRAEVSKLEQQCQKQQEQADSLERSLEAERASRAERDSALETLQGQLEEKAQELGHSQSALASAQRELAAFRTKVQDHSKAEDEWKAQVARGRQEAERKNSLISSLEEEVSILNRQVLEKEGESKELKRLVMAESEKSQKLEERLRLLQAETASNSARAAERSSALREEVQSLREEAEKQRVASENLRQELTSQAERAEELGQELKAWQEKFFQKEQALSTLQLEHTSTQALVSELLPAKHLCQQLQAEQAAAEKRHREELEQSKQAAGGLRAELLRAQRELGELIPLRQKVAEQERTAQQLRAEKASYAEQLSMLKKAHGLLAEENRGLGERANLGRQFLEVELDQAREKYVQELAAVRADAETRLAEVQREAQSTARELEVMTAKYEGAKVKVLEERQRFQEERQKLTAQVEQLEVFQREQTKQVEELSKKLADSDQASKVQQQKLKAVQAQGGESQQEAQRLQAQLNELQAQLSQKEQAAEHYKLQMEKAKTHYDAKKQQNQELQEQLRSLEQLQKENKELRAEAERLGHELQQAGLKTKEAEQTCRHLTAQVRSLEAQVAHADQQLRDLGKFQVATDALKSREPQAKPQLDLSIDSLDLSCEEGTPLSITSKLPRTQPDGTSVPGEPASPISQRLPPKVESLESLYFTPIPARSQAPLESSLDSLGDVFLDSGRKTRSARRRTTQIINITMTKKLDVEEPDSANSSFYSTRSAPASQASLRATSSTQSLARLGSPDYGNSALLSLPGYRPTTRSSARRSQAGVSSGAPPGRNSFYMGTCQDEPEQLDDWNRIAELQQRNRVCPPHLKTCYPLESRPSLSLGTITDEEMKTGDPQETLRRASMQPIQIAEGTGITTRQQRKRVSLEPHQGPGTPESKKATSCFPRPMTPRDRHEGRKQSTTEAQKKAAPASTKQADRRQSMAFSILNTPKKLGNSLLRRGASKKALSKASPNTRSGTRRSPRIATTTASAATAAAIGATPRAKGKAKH
# Chain of UniProt Q9UII2 (Q9UII2 whole entry): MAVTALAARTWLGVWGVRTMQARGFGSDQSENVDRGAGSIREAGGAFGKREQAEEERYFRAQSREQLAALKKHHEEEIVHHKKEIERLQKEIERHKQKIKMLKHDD
row,Target,lysine labeling ratio R10:1
1,ITGB1 (lysine site: K163) (UniProt P05556),2.37
2,PGK1 (lysine site: K146) (UniProt P00558),1.57 (active)
3,SPTAN1 (lysine site: K229) (UniProt Q13813),3.87
4,UniProt Q9UII2 (lysine site: K49),3.39
5,FOLR1 (lysine site: K41) (UniProt P15328),1.41 (active)
6,SMC2 (lysine site: K222) (UniProt O95347),1.74 (active)
7,PSMA4 (lysine site: K210) (UniProt P25789),1.69 (active)
8,UniProt Q9UHI8 (lysine site: K655),2.17
9,DDX5 (lysine site: K56) (UniProt P17844),2.69
10,HSPA8 (lysine site: K71) (UniProt P11142),2.62
11,NUMA1 (lysine site: K925) (UniProt Q14980),2.01
12,CS (lysine site: K76) (UniProt O75390),5.03
13,SEMA3C (lysine site: K616) (UniProt Q99985),5.77
14,HSPD1 (lysine site: K250) (UniProt P10809),2.65
15,FAS (lysine site: K94) (UniProt P25445),2.69
16,CDCP1 (lysine site: K413) (UniProt Q9H5V8),1.38 (active)
17,ITGAV (lysine site: K499) (UniProt P06756),3.64
18,MSN (lysine site: K3) (UniProt P26038),8.6
19,COL5A1 (lysine site: K57) (UniProt P20908),1.11 (active)
20,UniProt P61978 (lysine site: K179),3.68
21,TPM4 (lysine site: K44) (UniProt P67936),1.15 (active)
22,LAMC1 (lysine site: K1425) (UniProt P11047),2.54
23,ITGA6 (lysine site: K127) (UniProt P23229),1.74 (active)
